Test results as given in ChEMBL document CHEMBL4513216, “Probing the Open Global Health Chemical Diversity Library for Multistage-Active Starting Points for Next-Generation Antimalarials” (ACS Infect Dis, 2020).
About 8,600 (12%) of roughly 69,000 compounds showed an effect of 50% or more. The entries come from a sample that favours strong results as a whole.

Each compound was assayed on Plasmodium berghei (assay: Screen against P. berghei liver stage (PbLuc), transformed with Luciferase, at 10uM). Details: tested at 10 uM.
Type: functional, HepG2

SMILES	INHIBITION [%]
CCOC(=O)N1CCN(c2nc(NCCCO)c3ccccc3n2)CC1	51.3
NS(=O)(=O)c1cccc(CNc2nccc(C(F)(F)F)n2)c1	-14.6
CCn1ncc2[nH]c(-c3cc4c(cc3OC)OCO4)nc21	-7.2
Cc1cc(C)c(CNC(=O)NC2CCOCC2)c(=O)[nH]1	27.7
COCC1CN(S(=O)(=O)N(C)C)Cc2ncn(CC3CC3)c21 (configuration not stated)	5.56
O=C(c1cnccn1)N1CCN2C[C@H](Oc3cccnc3)C[C@H]2C1	15.6
c1cncc(NCCNC2CCSC2)c1 (configuration not stated)	29.7
CCn1ccnc1CN1CCN(c2ncnc3ccccc23)CC1	-66.4
Cc1cc(N(C)C)nc(C2COCCN2Cc2cc(C)on2)n1 (configuration not stated)	44.8
CCCOc1ccccc1NCC(=O)Nc1ccc(CC)cc1	15
COc1ccc(Br)cc1SCCC(N)=O	16.1
CC(C)C(=O)NCCC(=O)N1CCN(c2ccccn2)CC1	24.1
CCN(CC)C(=O)CNS(=O)(=O)c1cc(Br)ccc1F	23
O=S(=O)(c1cccnc1)N1C[C@@H]2COC[C@]2(CN2CCOCC2)C1	55.5
N#Cc1cccc(CN2C[C@@H]3CN(c4ncccn4)C[C@@H]3C2)c1	8.66
O=C(NCC1CCCO1)c1ccc(S(=O)(=O)NCCc2cn[nH]c2)cc1 (configuration not stated)	-17.5
Cn1cnc(S(=O)(=O)N2C[C@H]3CC[C@@H](C2)N(Cc2cscn2)C3=O)c1	10.5
Cc1n[nH]c(C)c1C(N)C(=O)NCCc1csc(C(C)C)n1 (configuration not stated)	-10.8
Cc1c(NC(=O)NCCO)cccc1OC1CCCC1	-2.27
COc1ncc(-c2cc(NCCN(C)C)nc3[nH]ccc23)c(OC)n1	49
COCCN(Cc1ccco1)c1ncc(C#N)cc1Cl	28
COCCCC1(CO)CCCN(C(=O)c2cnc3c(c2)CCCC3)C1 (configuration not stated)	35.9
CSc1ncc(C(=O)N2CCC(O)(CN3CCOCC3)C(C)(C)C2)cn1 (configuration not stated)	40.6

SMILES	INHIBITION [%]
c1ccc2c(c1)C(NC1CCCC1)CC21CCNCC1 (configuration not stated)	71.1
Cc1ccc(-c2nc(CNCC3CN(C)CCO3)co2)c(C)c1 (configuration not stated)	7.12
CC(=O)N1CCN(C(=O)NCc2ccccc2Cn2cncn2)CC1	-56.4
CN1CCN(CCCNC(=O)C2CCCCC2)CC1	-24
COc1cccc(C(=O)N2C[C@@H](c3ccccc3)[C@@H]3NCCCC[C@@H]32)c1	5.11
CS(=O)(=O)N[C@H]1CCO[C@]2(CCN(C(=O)c3ccccn3)C2)C1	4.27
CCN(C)c1ncnc2c1CCN(C(=O)N1CCCC1)CC2	-21.3
O=C(NCC(=O)N1CCCc2ccccc21)c1c(O)cc(F)cc1F	80.6
CCN(C(C)=O)c1nc(CN2CCCC2Cn2cncn2)cs1 (configuration not stated)	-6.44
COc1ccc(CN2CC(=O)N(c3ccc(C)cc3)CC2C)cc1O (configuration not stated)	43.2
Cc1ccc(S(=O)(=O)N2C[C@H]3C[C@H](NC(=O)c4ccccn4)[C@H]3C2)cc1	92.9
CC(C)CN1CCC2(C=C(C(=O)NC3CC3)c3ccccc32)CC1	27.2
Cc1ccc(-c2ccc(CC3NCCN(C)C3=O)cc2)cc1 (configuration not stated)	29.2
O=C1CSC(c2cccnc2)c2c(n(C3CCOCC3)[nH]c2=O)N1 (configuration not stated)	48.1
Cc1nc(CN2CCc3c(nc(C4CC4)n3C)C2)nc2ccccc12	74.1
c1cnnc(NCC2CN(Cc3ccon3)CCO2)c1 (configuration not stated)	50.5
COc1ccc(C(C#N)NC(=O)Cc2ccc(F)c(F)c2)c(OC)c1 (configuration not stated)	17.7
Cc1noc(C)c1C(=O)N1C[C@H]2CCC[C@@]2(COc2ccccn2)C1	34.7
CCOC(=O)C1CCN(C(=O)CN2CCCC2c2ccccc2C)CC1 (configuration not stated)	70.1
CCc1ccccc1OC1CN(C(=O)CN(C)Cc2cccnc2)C1	-76.5
Cc1cc(C)nc(N2CCC(OCCN3CCCCC3)C2)n1 (configuration not stated)	58.2
CC(=O)NCC(=O)N1CCN(Cc2ccncc2)c2ncccc2C1	76.5
CN(c1ccc(-c2nc(C3CC3)no2)cn1)C1CCOCC1	-99.6

SMILES	INHIBITION [%]
Cc1nc(N2CCCC2)nc2c1CCN(C(=O)N1CCCC1)CC2	-23.3
COc1cccc(OCC2CCCN(C(C)=O)C2)c1 (configuration not stated)	-20.9
c1cnnc(N[C@@H]2CC[C@@H]3CN(Cc4ccc5cc[nH]c5c4)C[C@@H]32)c1	-4.68
Cc1nc(C)c(C)c(NCCSc2ccccn2)n1	60.2
CCc1nc(N2CCC3(CC2)[C@H](O)C[C@@H]3O)ncc1C	-50.8
CCn1cc(NC(=O)NCC(C)(C)N2CCc3ccccc3C2)cn1	-31.8
Cc1nc(N(C)C)nc(NCCc2ccccn2)c1C	-43.6
O=C(C1CC(F)(F)C1)N1C[C@@H]2CN(CC3CCCC3)CCO[C@@H]2C1	20.6
CCc1nn(C)c(Cl)c1CN1CCN(c2nc(C(N)=O)cs2)CC1	24.1
NC(=O)c1ccc(CN2C(=O)C3(CCNCC3)Nc3ccccc32)cc1	67
O=C(CNC(=O)c1ccoc1)NCCOc1ccc2c(c1)CCC2	-112
CCOC(=O)N1CCC(OC)c2ccccc2N(C)C(=O)C1 (configuration not stated)	46.4
O=S(=O)(N1CCN(CC2CC2)CC1)N1CCCC1c1ccco1 (configuration not stated)	31.9
Cc1ccc(CN(C)C(=O)Cn2nc(-c3ccc(F)cc3)oc2=O)cc1	30.8
CCOC(C)c1noc(CN2CCN(c3ccncc3)CC2)n1 (configuration not stated)	81
Cc1ccc(S(=O)(=O)N2CCCCC(N3CCN(C)CC3)C2)cc1F (configuration not stated)	71.3
CC(C)CN1CCN(S(=O)(=O)c2cn(C)cn2)Cc2cccnc21	48.7
CNC(=O)c1cc(C)n(-c2ccccc2)n1	36.2
CN1C(=O)CN(C(=O)c2ccc(=O)n(C)c2)c2ccccc21	60.5
O=S1(=O)CCN(CCCc2ccc(Cl)cc2)CC1	15
CCN1CC(=O)c2sc(NC(C)C)nc2C1	23.4
Cn1nc(-c2ccccc2)c(Cl)c1C(=O)O	46.1
CS(=O)(=O)N[C@@H]1CN(C(=O)c2cccnc2)[C@@H]2CCCO[C@@H]21	56.7

SMILES	INHIBITION [%]
O=C(c1ncccn1)N1CCC[C@]2(C[C@H](OCC3CC3)CO2)C1	40.4
CCN(Cc1ccc(O)c(C(=O)O)c1)CC1CCOCC1	7.65
CC[C@H](C)[C@H](NC(=O)Cn1ccc2ccc(F)cc21)C(=O)OC	-24.6
Cc1cc(NC(=O)c2ccc(Br)cc2F)n(C)n1	-77
COc1ccc(CC(=O)N2CCCC2Cn2cc(C)cn2)c(OC)c1 (configuration not stated)	43.2
O=C1N(Cc2ccc(F)cc2)CCCC12CCN(C1CCSCC1)C2 (configuration not stated)	33.3
CCCNC(=O)COc1cc(C)c2c(C)nn(-c3ccccc3)c2n1	31.3
CCCN1CCN(C(=O)CCn2cccc2)CC1	16.8
CN1C(=O)CC(C(=O)O)C12CCN(c1ccc3cccc(Cl)c3n1)CC2 (configuration not stated)	-0.273
Cc1cnn(CCNCC(=O)N2CCN(c3ncccn3)CC2)c1	25.1
Cc1ccc(C)c(C(=O)N2CCC3(CCC(=O)N(CC(N)=O)C3)CC2)c1	15.2
COc1ncccc1C1CC(=O)Nc2cc(NS(C)(=O)=O)ccc21 (configuration not stated)	10.1
Cc1c(C(=O)NS(=O)(=O)c2ccc(F)cc2)cnn1CC(C)C	56
O=C(c1cc(Cl)c[nH]1)N1CCN(CCc2ccccn2)CC1	9.79
CC(C)CN1CCCC1c1ccc(C(=O)Nc2ccc3[nH]nnc3c2)s1 (configuration not stated)	51.1
CC(C)CS(=O)(=O)N1C[C@@H]2C[C@H](C(=O)N3CCN(C)CC3)[C@H](C1)O2	-1.28
Cc1ccnc(NCc2ccccc2N2CCOCC2)n1	46.3
COCCN1CCO[C@H]2CCN(C(=O)c3ccnnc3)CC[C@@H]21	55.6
CC(C)C(=O)N1CCCC2(CCCN2CC2CCCC2)C1 (configuration not stated)	-26.5
COc1cc(S(=O)(=O)N2CCc3ccc(F)cc32)cc(C(=O)O)c1OC	42.9
Cc1csc(CNCC(C)c2nc3ccccc3o2)n1 (configuration not stated)	48.3
Cc1cnn(CC2CN(Cc3cccc(OCC(N)=O)c3)CCO2)c1 (configuration not stated)	-2.4
CC(C)n1nc(Cn2cccn2)c2c1CN(C1CCOCC1)C2	-33

SMILES	INHIBITION [%]
COc1ccc(C(=O)Nc2c(C(=O)N(C)C)nn(C)c2C)cc1	61.5
CCCNC(=O)Nc1cc2c(cc1SC)OCCO2	8.47
Cc1n[nH]cc1C(=O)N1CCCC1c1cc[nH]n1 (configuration not stated)	-26.2
O=C(c1cccnc1N1CCOCC1)N1CCCC(n2cccn2)C1 (configuration not stated)	-62.365
O=C(NCc1cnc2n1CCN(Cc1ccoc1)C2)c1ccno1	63.8
COc1ccccc1C(=O)NCCC(=O)Nc1c(C)nn(C)c1C	51.8
CSc1ccc(CN(CCO)C(=O)CCc2cccc(F)c2)cc1	-1.04
Cn1cc(CN2CC[C@H]3O[C@H](C(=O)NC4CC4)CC[C@H]32)c2ccccc21	66.8
Cn1cccc1C(=O)N1CCC(c2nnc(Cn3ccnc3)n2C)CC1	-10.3
O=C1OCCC1N1CCN(c2ccc(O)cc2)CC1 (configuration not stated)	43.1
Cc1cnn(CC2CCCCN2C(=O)c2ccc(NC3CC3)nc2)c1 (configuration not stated)	42.45
CCS(=O)(=O)N1C[C@@H]2CN(Cc3cccs3)CCO[C@@H]2C1	90.7
CN(C)Cc1noc2c1CN(Cc1ccsc1)CC2	15.7
CCn1cc(CN(C)S(=O)(=O)c2cnn(C)c2)cn1	7.66
CNC(=O)[C@H]1C[C@H]2CN(Cc3cccc(C)c3)C[C@@H]1O2	57.3
COC(=O)c1cccn1C1CCN(Cc2cccnc2)CC1	11.6
O=C(O)c1cn(-c2ccccn2)c(=O)c2ccccc12	-44.2
COc1ccc(CNCc2ccnc(N3CCOCC3)c2)cc1OC	27.1
COCCN1CCC(CNC(=O)C2(c3cccc(C)c3)CC2)C1 (configuration not stated)	11.4
Cc1cnc(C(=O)N2CCOCC2c2ccccc2)cn1 (configuration not stated)	43.6
